Inconclusive results are not listed. Where a call stands in place of a potency, no number is given. Active and inactive are the calls of the source. Calls follow the shape of the dose curve; as a rule, active = well fitted curve in the direction sought with a large enough effect; inconclusive = small, poorly fitted or top-dose-only effect, or another doubt; inactive = no such curve, though single readings can be large; an effect the other way counts as inactive or inconclusive.

The first assay can be described thus: qHTS assay for measurement of the activity of small molecule inhibitors on Zika virus induced Caspase-3 activity in human astrocytoma cells (AID 1224859). The following applies: SNB-19 ZIKV-induced caspase-3/7, luminescence, 6 h; series mostly up to 45.7 µM. In outline: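 Percent inhibition of virus-induced caspase-3/7 signal is calculated against uninfected and ZIKV-infected control cells. Cells are SNB-19, infected at 2 FFU/cell for 6 h after 1 h compound exposure.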
For orientation: qHTS replaces the single test concentration by a dilution series.
`NC(=O)CN1CC(O)CC1=O` (stereo not drawn): the Potency result is “inactive”.
On the same count and under the same terms, as for `O=C(O)Cc1cnc[nH]1`, the entry is “inactive”; as for `CCCCCCCCc1ccc(O)cc1`, “inactive”.
On the same count and under the same terms, as for `COCCOCCO`, the entry is “inactive”; as for `CCCCOC(=O)c1ccccc1C(=O)OCc1ccccc1`, “inactive”.
Still for that read-out and setting: the entry for `COC(C)(C)CCCC(C)C/C=C/C(C)=C/C(=O)OC(C)C` (stereo not drawn) is “inactive”; for `CO/C=C(/C(=O)OC)c1ccccc1Oc1cc(Oc2ccccc2C#N)ncn1` it is “inactive”; for `COC(=O)c1cncn1C(C)c1ccccc1` (stereo not drawn) it is “inactive”.
As to `OCCCBr`, the Potency result is “inactive”.
The same measure, in the same setting: the entry for `NC(N)=NOCCC(N)C(=O)O` (stereo not drawn) is “inactive”; for `CNCCc1ccc(O)c(O)c1` it is “inactive”; for `NCCc1c[nH]c2ccc(O)cc12` it is “inactive”.
The same measure, in the same setting: the entry for `C=CCN1CC[C@]23CCCCC2[C@H]1Cc1ccc(O)cc13` (stereo partly drawn) is “inactive”; for `O=[N+]([O-])c1c2ccccc2cc2ccccc12` it is “inactive”; for `C/C=C(/C)C(=O)O[C@H]1C(C)=C2[C@H]([C@@H]1OC(=O)CCCCCCC)[C@@](C)(OC(C)=O)C[C@H](OC(=O)CCC)[C@@]1(O)[C@H]2OC(=O)[C@@]1(C)O` it is “inactive”.
On the same count and under the same terms, the entry for `O=S(=O)(O)C(F)(F)C(F)(F)C(F)(F)C(F)(F)F` is “inactive”.
For the compound `S=C(SSC(=S)N1CCCCC1)N1CCCCC1`, the Potency entry is “inactive”.
Turning to `NC(CP(=O)(O)O)C(=O)O` (stereo not drawn), the Potency result is “inactive”.
The same measure, in the same setting: as for `C1CCC(NC2CCCCC2)CC1`, the entry is “inactive”; as for `COc1nn(CSP(=S)(OC)OC)c(=O)s1`, “inactive”.
Still for that read-out and setting: as for `O=S(=O)(O)C(F)(F)C(F)(F)C(F)(F)C(F)(F)C(F)(F)C(F)(F)C(F)(F)C(F)(F)F`, the entry is “inactive”.
Same read-out and setting: as for `C=CC(=O)NCNC(=O)C=C`, the entry is “inactive”; as for `CNCCc1c[nH]c2ccc(O)cc12`, “inactive”; as for `CCCCCCCCCC(CC)c1ccc(S(=O)(=O)O)cc1` (stereo not drawn), “inactive”.
As to `NC(=NCCC[C@H](N)C(=O)O)N[N+](=O)[O-]`, the Potency result is “inactive”.
The same measure, in the same setting: the entry for `Nc1c(Cl)c(Cl)c(Cl)c(Cl)c1Cl` is “inactive”.
As for `CCC1(CCC(C)C)C(=O)NC(=O)NC1=O`, the Potency entry was “inactive”.
The same measure, in the same setting: the entry for `O=C(O)CCCOc1ccc(Cl)cc1Cl` is “inactive”; for `CCO/N=C(\CC)C1=C(O)CC(c2c(C)cc(C)cc2C)CC1=O` (stereo not drawn) it is “inactive”.
Same read-out and setting: the entry for `O=[N+]([O-])/N=C1\NCCN1Cc1ccc(Cl)nc1` is “inactive”; for `CC(C)NCC(O)c1ccc([N+](=O)[O-])cc1` (stereo not drawn) it is “inactive”.
Still for that read-out and setting: the entry for `CC[N+]1(CCOC(=O)C(O)(c2ccccc2)c2ccccc2)CCCCC1` is “inactive”.
Consider `Cc1ccc(Cl)c(O)c1`, for which the Potency entry was “inactive”.
On the same count and under the same terms, as for `CS(=O)(=O)c1ccc(C(=O)C2C(=O)CCCC2=O)c([N+](=O)[O-])c1`, the entry is “inactive”.
The same measure, in the same setting: as for `c1cc2ccc3cccc4ccc(c1)c2c34`, the entry is “inactive”; as for `NC1CCc2cc(O)c(O)cc2C1` (stereo not drawn), “inactive”.

A short description of the next assay: qHTS assay to identify small molecule inhibitors of chordoma cells - UCH-1 (AID 1259355). Also: nearly all actives have a fitted effect of over 55% in size. Also: potency is read from the fitted curve at half-maximal effect. The note with it: UCH-1 chordoma viability, CellTiter-Glo, 48 h, combination; series mostly up to 46.1 µM. The method in brief: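 Luminescent ATP read-out (CellTiter-Glo, 30min at room temperature) measured viability of UCH-1 cells exposed for 48hr to test drugs at 15 concentrations, co-dosed with a five-agent combination of auranofin, camptothecin, doxorubicin, rubitecan and topotecan.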
Take `NC(=O)CN1CC(O)CC1=O` (stereo not drawn): the Potency result is “inactive”.
As for `CC(=O)[O][Hg][c]1ccccc1`, the Potency is 7080 nM (active).
On the same count and under the same terms, as for `COC(C)(C)CCCC(C)C/C=C/C(C)=C/C(=O)OC(C)C` (stereo not drawn), the entry is “inactive”; as for `COC(=O)c1cncn1C(C)c1ccccc1` (stereo not drawn), “inactive”.
Same read-out and setting: as for `C[N+](C)(C)CC(=O)O`, the entry is “inactive”; as for `CCCCCCCCCC(CC)c1ccc(S(=O)(=O)O)cc1` (stereo not drawn), “inactive”; as for `CC[N+]1(CCOC(=O)C(O)(c2ccccc2)c2ccccc2)CCCCC1`, “inactive”.
The same measure, in the same setting: the entry for `Cc1ccc(Cl)c(O)c1` is “inactive”.

The nature of the next assay: P-glycoprotein substrates identified in KB-8-5-11 adenocarcinoma cell line, qHTS therapeutic library screen (AID 1346987). Also: nearly all actives have a fitted effect of over 65% in size. Also: potency is read from the fitted curve at half-maximal effect. The following applies: KB-8-5-11 (P-gp overexpressing) viability, CellTiter-Glo, 72 h; series mostly up to 44.5 µM. The method in brief:
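KB-8-5-11: colchicine-selected sub-line of KB-3-1 over-expressing P-gp; assay medium lacked colchicine. 72 h drug exposure at 37 degree C, CellTiter-Glo.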
For `CCCCCCCCc1ccc(O)cc1`, the Potency entry is “inactive”.
Regarding `CC(=O)[O][Hg][c]1ccccc1`, the Potency is 259 nM (active).
The same measure, in the same setting: the entry for `CCCCC(CC)COC(=O)c1ccccc1C(=O)OCC(CC)CCCC` (stereo not drawn) is “inactive”; for `COCCOCCO` it is “inactive”.
`CCCCOC(=O)c1ccccc1C(=O)OCc1ccccc1`: the Potency entry was “inactive”.
The same measure, in the same setting: the figure for `CO/C=C(/C(=O)OC)c1ccccc1Oc1cc(Oc2ccccc2C#N)ncn1` is 3160 nM (active); for `OCCCBr` it is “inactive”.
Take `C/C=C(/C)C(=O)O[C@H]1C(C)=C2[C@H]([C@@H]1OC(=O)CCCCCCC)[C@@](C)(OC(C)=O)C[C@H](OC(=O)CCC)[C@@]1(O)[C@H]2OC(=O)[C@@]1(C)O`: the Potency is 2060 nM (active).
On the same count and under the same terms, as for `O=S(=O)(O)C(F)(F)C(F)(F)C(F)(F)C(F)(F)F`, the entry is “inactive”; as for `S=C(SSC(=S)N1CCCCC1)N1CCCCC1`, “inactive”.
The same measure, in the same setting: the entry for `C1CCC(NC2CCCCC2)CC1` is “inactive”.
On the same count and under the same terms, the entry for `O=S(=O)(O)C(F)(F)C(F)(F)C(F)(F)C(F)(F)C(F)(F)C(F)(F)C(F)(F)C(F)(F)F` is “inactive”.
`C=CC(=O)NCNC(=O)C=C`: the Potency entry was “inactive”.
Still for that read-out and setting: the entry for `CCCCCCCCCC(CC)c1ccc(S(=O)(=O)O)cc1` (stereo not drawn) is “inactive”.
On the same count and under the same terms, as for `Nc1ccc(N=Nc2ccccc2)cc1`, the entry is “inactive”; as for `Nc1c(Cl)c(Cl)c(Cl)c(Cl)c1Cl`, “inactive”.
Same read-out and setting: the entry for `CCC1(CCC(C)C)C(=O)NC(=O)NC1=O` is “inactive”; for `O=C(O)CCCOc1ccc(Cl)cc1Cl` it is “inactive”; for `CCO/N=C(\CC)C1=C(O)CC(c2c(C)cc(C)cc2C)CC1=O` (stereo not drawn) it is “inactive”.
Regarding `O=[N+]([O-])/N=C1\NCCN1Cc1ccc(Cl)nc1`, the Potency entry was “inactive”.
For `CC(C)NCC(O)c1ccc([N+](=O)[O-])cc1` (stereo not drawn), the Potency entry was “inactive”.
On the same count and under the same terms, the entry for `CC[N+]1(CCOC(=O)C(O)(c2ccccc2)c2ccccc2)CCCCC1` is “inactive”; for `CS(=O)(=O)c1ccc(C(=O)C2C(=O)CCCC2=O)c([N+](=O)[O-])c1` it is “inactive”; for `c1cc2ccc3cccc4ccc(c1)c2c34` it is “inactive”.

Source of the values: PubChem BioAssay (NCATS).
